Test results as given in PubChem BioAssay AID1159580 (chemical genetic matrix, 2015).
Screen size: about 5,500 compounds; about 2,000 (36%) were called active. Not shown: some 18% with an inconclusive outcome. No stated cut-off is given here; in the data, active means normalized growth mostly below about 0.91 (no sharp cut-off); inconclusive means no clear call, values can overlap the other calls; inactive means mostly above about 0.92. The list shows a part of the results.

Test: chemical genetic growth profiling, strain panel (AID 1159580);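 further: tested at 20 µM; growth read once vehicle control cultures reached saturation at 30 °C; 1 = growth at the plate median or of vehicle wells; lower values mean less growth of the strain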
Details: growth OD

Measured: normalized growth

COC[C@]12CN(C=O)C3[C@@H]4[C@H](OC)C1[C@]3(C1CC3(O)C(OC)C(O)C4(OC(C)=O)C1C3OC(=O)c1ccccc1)[C@@H](OC)C[C@H]2O (stereo not given in full)
inactive: S. cerevisiae deletion strains, locus YJR066W, strain TOR1, hits give low values 0.991 | S. cerevisiae deletion strains, locus YJR075W, strain HOC1, hits give low values 1.02 | S. cerevisiae deletion strains, locus YKL009W, strain mrt4, hits give low values 0.991 | S. cerevisiae deletion strains, locus YKL068W, hits give low values 1 | S. cerevisiae deletion strains, locus YKL085W, strain MDH1 (second series), hits give low values 1.01 | S. cerevisiae deletion strains, locus YKL085W, strain MDH1, hits give low values 1.01 | S. cerevisiae deletion strains, locus YKL160W, strain elf1, hits give low values 1.01 | S. cerevisiae deletion strains, locus YKR001C, strain vps1, hits give low values 1.02 | S. cerevisiae deletion strains, locus YKR026C, strain gcn3, hits give low values 1.02 | S. cerevisiae deletion strains, locus YKR091W, strain srl3, hits give low values 1.01 | S. cerevisiae deletion strains, locus YLL001W, strain dnm1, hits give low values 1.01 | S. cerevisiae deletion strains, locus YLL026W, hits give low values 1.01 | S. cerevisiae deletion strains, locus YLL041C, strain sdh2, hits give low values 1.01 | S. cerevisiae deletion strains, locus YLR027C, strain aat2, hits give low values 1 | S. cerevisiae deletion strains, locus YLR039C, strain RIC1, hits give low values 1.06 | S. cerevisiae deletion strains, locus YLR058C, strain SHM2, hits give low values 1.02 | S. cerevisiae deletion strains, locus YLR102C, strain apc9, hits give low values 1.01 | S. cerevisiae deletion strains, locus YLR113W, strain HOG1, hits give low values 0.972 | S. cerevisiae deletion strains, locus YLR221C, strain rsa3, hits give low values 1.01 | S. cerevisiae deletion strains, locus YLR258W, strain gsy2, hits give low values 1.02 | S. cerevisiae deletion strains, locus YLR262C, strain YPT6 (second series), hits give low values 0.995 | S. cerevisiae deletion strains, locus YLR262C, strain YPT6, hits give low values 1.04 | S. cerevisiae deletion strains, locus YLR268W, strain sec22, hits give low values 0.992 | S. cerevisiae deletion strains, locus YLR320W, strain mms22, hits give low values 1.03 | S. cerevisiae deletion strains, locus YLR342W, strain FKS1 (second series), hits give low values 1.01 | S. cerevisiae deletion strains, locus YLR342W, strain FKS1, hits give low values 1.03 | S. cerevisiae deletion strains, locus YLR357W, strain rsc2, hits give low values 1.01 | S. cerevisiae deletion strains, locus YLR370C, strain arc18, hits give low values 1.01 | S. cerevisiae deletion strains, locus YLR371W, strain rom2, hits give low values 0.995 | S. cerevisiae deletion strains, locus YLR384C, strain iki3, hits give low values 1.01 | S. cerevisiae deletion strains, locus YLR418C, strain cdc73, hits give low values 1.05 | S. cerevisiae deletion strains, locus YML016C, strain PPZ1, hits give low values 0.999 | S. cerevisiae deletion strains, locus YML032C, strain rad52, hits give low values 0.995 | S. cerevisiae deletion strains, locus YML120C, strain ndi1, hits give low values 1.01 | S. cerevisiae deletion strains, locus YML124C, strain tub3, hits give low values 1.01 | S. cerevisiae deletion strains, locus YMR058W, strain fet3, hits give low values 1.01 | S. cerevisiae deletion strains, locus YMR078C, strain ctf18, hits give low values 1.01 | S. cerevisiae deletion strains, locus YMR125W, strain sto1, hits give low values 1.01 | S. cerevisiae deletion strains, locus YMR129W, hits give low values 1.01 | S. cerevisiae deletion strains, locus YMR205C, strain PFK2, hits give low values 1.01 | S. cerevisiae deletion strains, locus YMR223W, strain ubp8, hits give low values 1.01 | S. cerevisiae deletion strains, locus YMR231W, strain pep5, hits give low values 1 | S. cerevisiae deletion strains, locus YMR307W, strain GAS1, hits give low values 1.02 | S. cerevisiae deletion strains, locus YNL067W, strain RPL9B, hits give low values 1.03 | S. cerevisiae deletion strains, locus YNL071W, strain lat1, hits give low values 1 | S. cerevisiae deletion strains, locus YNL183C, strain NPR1, hits give low values 0.987 | S. cerevisiae deletion strains, locus YNL209W, strain ssb2, hits give low values 1 | S. cerevisiae deletion strains, locus YNL233W, strain BNI4, hits give low values 1.01 | S. cerevisiae deletion strains, locus YNL248C, strain rpa49, hits give low values 1.02 | S. cerevisiae deletion strains, locus YNL250W, strain rad50, hits give low values 1.04 | S. cerevisiae deletion strains, locus YNL271C, strain bni1, hits give low values 1.02 | S. cerevisiae deletion strains, locus YNL298W, strain CLA4, hits give low values 1.02 | S. cerevisiae deletion strains, locus YNL307C, strain MCK1, hits give low values 1.01 | S. cerevisiae deletion strains, locus YNL322C, strain KRE1 (second series), hits give low values 1.02 | S. cerevisiae deletion strains, locus YNR049C, strain mso1, hits give low values 1.01 | S. cerevisiae deletion strains, locus YNR052C, strain pop2, hits give low values 1.01 | S. cerevisiae deletion strains, locus YOL006C, strain TOP1, hits give low values 1.03 | S. cerevisiae deletion strains, locus YOL012C, strain htz1 0.737 | S. cerevisiae deletion strains, locus YOL147C, strain pex11, hits give low values 1 | S. cerevisiae deletion strains, locus YOR001W, strain rrp6, hits give low values 1.02 | S. cerevisiae deletion strains, locus YOR061W, strain CKA2, hits give low values 1.01 | S. cerevisiae deletion strains, locus YOR069W, strain VPS5, hits give low values 1.01 | S. cerevisiae deletion strains, locus YOR070C, strain gyp1, hits give low values 1 | S. cerevisiae deletion strains, locus YOR080W, strain dia2, hits give low values 1.01 | S. cerevisiae deletion strains, locus YOR083W, strain WHI5, hits give low values 1.01 | S. cerevisiae deletion strains, locus YOR106W, strain vam3, hits give low values 1 | S. cerevisiae deletion strains, locus YOR136W, strain idh2, hits give low values 1.01 | S. cerevisiae deletion strains, locus YOR144C, strain elg1, hits give low values 1.01 | S. cerevisiae deletion strains, locus YOR184W, strain ser1, hits give low values 1.01 | S. cerevisiae deletion strains, locus YOR231W, strain MKK1, hits give low values 1.01 | S. cerevisiae deletion strains, locus YOR265W, strain rbl2, hits give low values 1 | S. cerevisiae deletion strains, locus YOR270C, strain vph1, hits give low values 1.03 | S. cerevisiae deletion strains, locus YOR290C, strain snf2, hits give low values 1.02 | S. cerevisiae deletion strains, locus YOR316C, strain cot1, hits give low values 1.01 | S. cerevisiae deletion strains, locus YPL051W, strain arl3, hits give low values 1.01 | S. cerevisiae deletion strains, locus YPL078C, strain atp4, hits give low values 1.01 | S. cerevisiae deletion strains, locus YPL106C, strain sse1, hits give low values 0.999 | S. cerevisiae deletion strains, locus YPL240C, strain hsp82, hits give low values 1.01 | S. cerevisiae deletion strains, locus YPL256C, strain CLN2, hits give low values 1.08 | S. cerevisiae deletion strains, locus YPR119W, strain clb2, hits give low values 1 | S. cerevisiae deletion strains, locus YPR141C, strain kar3, hits give low values 0.998 | S. cerevisiae deletion strains, locus YPR163C, strain tif3, hits give low values 1.01 | S. cerevisiae deletion strains, locus YPR167C, strain met16, hits give low values 1.01 | S. cerevisiae deletion strains, strain wtn01, hits give low values 0.99 | S. cerevisiae strains, strain wild type, hits give low values 1.02
